The results in this text go back to the OligoGym collection.
Note: reference of the scale not given here.

The target of one assay is FBXL3. The assay can be described thus: pooled miR-30 sensor sort-seq; sequence = guide strand. To be noted: shRNA.
In turn, TACTTGGAGAATAATGTCCTGA returned a sensor-assay potency score (higher = more potent) of 0.112.
The same measure, in the same setting: the value for TTAATTATAATACATTTGCTTG was -1.08; that for TACATCACTAAGTTCACTTTGG was 0.0732; that for TTTAATAATCTGTTTGATCAGC was -0.685.
TATGGAAGTGTGTCTGTCCAGG yielded a sensor-assay potency score (higher = more potent) of -0.66.
TACTGGAGTATCATCTATCTTA came in with a sensor-assay potency score (higher = more potent) of -0.0234.
With TTGCTTGAAATTAAGGTGCTAT, the sensor-assay potency score (higher = more potent) came to 0.353.
Regarding TTCCTTGCTGCTGTCCACCTTG, the sensor-assay potency score (higher = more potent) is -0.442.
On the same count and under the same terms, the value for TAACTCTTCATCAAGTGGCCGT was -0.249.
For the sequence TATCACAAGCTGCTTCAGCTGA, the sensor-assay potency score (higher = more potent) was -0.251.

A further assay concerns the target FBXO25. The assay is described as above. To be noted: shRNA.
As to TCTGTCTTAATCCAACTCCATC, the sensor-assay potency score (higher = more potent) was -1.72.
In turn, TATTGAATATTTCTCCATCTTC gave a sensor-assay potency score (higher = more potent) of -0.493.
On the same count and under the same terms, the value for TCACTAAGCATATACAACGTGG was -0.518; that for TCTTAATCCAACTCCATCCAGG was -0.487.
ATATCTTGAATTGCACTTGAGA gave a sensor-assay potency score (higher = more potent) of -0.85.
In turn, TTCACTTGCTTAGTCATCTGAA returned a sensor-assay potency score (higher = more potent) of 0.836.
As to TAATCCAACTCCATCCAGGAGA, the sensor-assay potency score (higher = more potent) is -0.761.
As to TTGACCACATAATTGAACCTTC, the sensor-assay potency score (higher = more potent) came out at 0.213.
Same read-out and setting: under TTTTTTTCGATGCATATTCATG stands -0.983; under TGTGTCTCCGTACTGCTCCTTC, -0.185; under TAGGTCTTGCAGAAGATCTTTG, -0.731.
TTCACTAAGCATATACAACGTG registered a sensor-assay potency score (higher = more potent) of -0.104.
